We go through 58 compounds from PubChem BioAssay AID1863 (Southern Research Specialized Biocontainment Screening …, 2009).

Usually inhibition stands for the relative decrease from the control value, in per cent.

Screen size: about 300,000 compounds; about 480 (0.16%) were called active. These entries were drawn from the full list. Entries with a potency or affinity are not part of this list. Values without a mark were called inactive.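 How the source made its calls: active means inhibition over 29.93%, a cutoff 3 SD above the screen mean, later confirmed by dose response; inconclusive means inhibition over 29.93% but no dose response follow-up; inactive means inhibition at most 29.93% or unconfirmed.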

The nature of this experiment: inhibitors of PhoP regulon expression, primary screen, Salmonella Typhimurium, GFP reporter (AID 1863).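 Further: 0% = low Mg2+ inducing control and 100% = high Mg2+ repressing control.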 The conditions noted are these: S. Typhimurium PhoP-regulated promoter GFP reporter, 4 h; at 50 µM; active compounds read high.
On to `O=C(OCc1ccc(COC(=O)c2ccccn2)cc1)c1ccccn1`, for which the inhibition is -1.35%.

With `CCOC(=O)C1CCCN(Cc2sccc2C)C1` (stereo not drawn), the inhibition was 7.84%.

For `C[C@H](NC(=O)C1CCN(S(=O)(=O)c2ccccc2)CC1)C(=O)NCc1cccc(C(F)(F)F)c1`, the inhibition is -1.18%.

For the compound `COC(=O)n1c(=O)oc2cc(S(=O)(=O)N3CCOCC3)ccc21`, the inhibition was 7.81%.

`CN(C)C(=O)CN1C(=O)c2cccc3cccc1c23`: the inhibition was 8.86%.

`O=C(Nc1ccc2ncccc2c1)c1cc(Cl)ccc1Cl`: the inhibition is 0.12%.

Take `O=C(NCc1ccccc1)C(c1cccnc1)N(C(=O)c1ccccn1)c1ccc(F)cc1` (stereo not drawn): the inhibition is 2.95%.

Consider `Cc1ccc(S(=O)(=O)N/N=C2\C(=O)C3(C)CCC2C3(C)C)cc1` (stereo not drawn), for which the inhibition was 4.91%.

Turning to `COc1ccc(NS(=O)(=O)c2ccc(NC(=S)NC(=O)c3cccnc3)cc2)nn1`, the inhibition was 10.7%.

Take `COc1nccnc1NS(=O)(=O)c1ccc(NC(=S)NC(=O)c2cccnc2)cc1`: the inhibition was 36%.

`NC(=O)c1ccc(NC(=O)COc2coc(CN3CCc4ccccc4C3)cc2=O)cc1`: the inhibition was 6.56%.

Regarding `COc1ccccc1C(C[N+](=O)[O-])c1c(N)n(C)c(=O)n(C)c1=O` (stereo not drawn), the inhibition was 2.03%.

As for `COc1cc(C(C[N+](=O)[O-])c2c(N)n(C)c(=O)n(C)c2=O)ccc1O` (stereo not drawn), the inhibition is -4.81%.

For `CC(C)OC(=O)CSc1nnc(CNc2cccc(Cl)c2)n1C`, the inhibition is -3.82%.

Take `CCSc1ccccc1C(=O)Nc1nc2ccccc2c(=O)[nH]1`: the inhibition is 2.88%.

Take `COc1cc2cccc(OC)c(=O)c2c(OC)c1OC`: the inhibition is -4.09%.

In the case of `COc1cc2cccc(OC)c(=O)c2c(O)c1OC`, the inhibition is -3.95%.

As for `Cc1ccc(-c2nn(-c3ccccc3)cc2C(=O)NCC(c2cccs2)N2CCOCC2)cc1` (stereo not drawn), the inhibition is -6.92%.

Regarding `CC(C)CCOP(=O)(c1ccc(N(C)C)cc1)C(O)c1c(Cl)cccc1Cl` (stereo not drawn), the inhibition is -4.25%.

On to `COc1ccc([N+](=O)[O-])cc1NC(=O)C(C)OC(=O)C1CC(=O)N(Cc2ccco2)C1` (stereo not drawn), for which the inhibition was -5.1%.

With `COC(=O)c1ccc(N2C(=O)CC(N3CCOCC3)C2=O)cc1` (stereo not drawn), the inhibition was 1.31%.

Regarding `O=C(NN=C1c2ccccc2-c2ccccc21)c1ccccn1`, the inhibition was 9.9%.

For the compound `COc1ccc2c(c1)C(=NNC(=O)c1ccccn1)c1cc(OC)ccc1-2`, the inhibition was -4.06%.

On to `Cc1ccccc1CS(=O)(=O)c1ccc(C(=O)N2CCC(C)CC2)cc1[N+](=O)[O-]`, for which the inhibition was 1.32%.

As for `Cn1c2c(c(=O)n(C)c1=O)C(c1ccc(Br)cc1)Nc1ccccc1O2` (stereo not drawn), the inhibition is -10.1%.

Consider `Cc1cc(C)n(C(C[N+](=O)[O-])c2ccc(Cl)cc2)n1` (stereo not drawn), for which the inhibition was 16.6%.

On to `Cc1ccc(C(C[N+](=O)[O-])n2nc(C)cc2C)cc1` (stereo not drawn), for which the inhibition is 4.29%.

For the compound `COc1ccc(-c2cc(C(=O)OCC(=O)NC(C)C)c3ccccc3n2)cc1`, the inhibition was 6.33%.

For the compound `COCCN(C(=O)COC(=O)c1ccc2c(c1)OCCO2)c1c(N)n(Cc2ccccc2)c(=O)[nH]c1=O`, the inhibition is 0.22%.

`CCOC(=O)C1CCCN(C(=O)c2ccc(-c3ccc([N+](=O)[O-])cc3)o2)C1` (stereo not drawn): the inhibition was 3.02%.

In the case of `CSc1ncccc1C(=O)Nc1nc2ccc(Oc3ccccc3)cc2s1`, the inhibition is -15.8%.

As to `CN(C)CCCN(C(=O)CCc1ccccc1)c1nc2ccc(Br)cc2s1`, the inhibition was 10.9%.

Take `Cc1ccc2nc(N(CCCN(C)C)C(=O)CCc3ccccc3)sc2c1`: the inhibition is -4.17%.

`C=CCN1CCN(C(=O)c2oc3ccccc3c2C)CC1`: the inhibition was -3.66%.

Consider `Cc1ccc(NC2CCCN(C(=O)c3cn(C)c4ccccc34)C2)cc1C` (stereo not drawn), for which the inhibition was 0.88%.

In the case of `CCCC(=O)NC(c1cccs1)c1cc(Cl)c2cccnc2c1O` (stereo not drawn), the inhibition is -5.84%.

With `CCCCC(=O)NC(c1cccs1)c1cc(Cl)c2cccnc2c1O` (stereo not drawn), the inhibition is -0.21%.

With `CC(=O)NC(c1ccccc1)c1cc([N+](=O)[O-])c2cccnc2c1O` (stereo not drawn), the inhibition is 4.87%.

Turning to `CC(=O)NC(c1ccc2ccccc2c1)c1ccc2cccnc2c1O` (stereo not drawn), the inhibition is 56.5%.

`COc1cccc(C(NC(C)=O)c2ccc3cccnc3c2O)c1` (stereo not drawn): the inhibition was 9.73%.

`CC(C)C(=O)NC(c1cccs1)c1cc([N+](=O)[O-])c2cccnc2c1O` (stereo not drawn): the inhibition was 2.63%.

With `Cc1ccc(C(NC(=O)C(C)C)c2cc([N+](=O)[O-])c3cccnc3c2O)cc1` (stereo not drawn), the inhibition was 9.47%.

With `CC(C)C(=O)NC(c1ccccc1)c1cc([N+](=O)[O-])c2cccnc2c1O` (stereo not drawn), the inhibition is -2.27%.

Consider `COc1cccc2cc(CC(=O)c3cc(C)ccc3C)c(=O)oc12`, for which the inhibition is -3.13%.

For the compound `CCOc1ccc(NC(=O)CN(C)C(=O)c2ccc3nc(CC)c(CC)nc3c2)cc1OCC`, the inhibition was -9.1%.

`CC(C)C[C@H](NC(=O)c1nc[nH]c1C(=O)NCCCCCNC(=O)OC(C)(C)C)C(=O)OCc1ccccc1`: the inhibition was -4.74%.

In the case of `Cc1ccc(S(=O)(=O)N2CCN(C(=O)CC(C)C)CC2)cc1`, the inhibition is 3.71%.

As to `Cc1ccc(NC(=O)Nc2ccon2)cc1Cl`, the inhibition is 0.2%.

Take `Clc1ccccc1CONc1ncnc2nonc12`: the inhibition was -2.15%.

Consider `CCC(C)(C)NC(=O)Cc1ccc(OC)c(OC)c1`, for which the inhibition was -10.6%.

As to `O=Cc1c(F)cccc1N1CCCC1`, the inhibition was 8.32%.

With `Cc1cccc(NC(=O)CC2(CC(=O)O)CCCC2)c1`, the inhibition was -1.98%.

Take `Cc1ccc(C2N(c3ccc(Cl)cc3)C(=O)N3CCCN23)cc1` (stereo not drawn): the inhibition was -0.36%.

`O=[N+]([O-])c1cc2cccnc2c2ncccc12`: the inhibition was -10.2%.

Turning to `CCOC(=O)COc1cc([N+](=O)[O-])cc2cccnc12`, the inhibition is 1.41%.

`CN(C)[C@@H]1C(=O)C(C(=O)NCN2CCCC2)=C(O)[C@@]2(O)C(=O)C3=C(O)c4c(O)cccc4[C@@](C)(O)C3CC12` (stereo partly drawn): the inhibition was 1.32%.

In the case of `O=C1C(Oc2ccc(Cl)cc2)C(c2ccc3c(c2)OCO3)N1CC1CCCO1` (stereo not drawn), the inhibition was -1.66%.

On to `COc1ccc(-c2cc(C(F)(F)F)n3nc(C(=O)N4CCN5CCCC5C4)cc3n2)cc1OC` (stereo not drawn), for which the inhibition is 8.34%.
